Experimental data published in PubChem BioAssay AID686922 (National Center for Advancing Translational Sciences (NCATS), 2013).
Inconclusive results are not listed. Entries that show only a call come without a potency. The source made the active and inactive calls. Calls follow the shape of the dose curve; as a rule, active = well fitted inhibition curve with a large enough effect; inconclusive = small, poorly fitted or top-dose-only effect; inactive = no such curve, though single readings can be large or run the other way.

assay: qHTS screen for inhibitors of ELG1-dependent DNA repair in human embryonic kidney (HEK293T) cells expressing luciferase-tagged ELG1: MMS Viability Assay for probe SAR; settings: HEK293T ELG1-luc + MMS viability, CellTiter-Glo, 16 h; series mostly up to 46.1 µM
From the text: Cancer cells divide rapidly compared to normal cells in the body. During cell division, cancer cells need to duplicate their genome by DNA replication. The failure of genome duplication leads to cancer cells' death. Therefore, inhibitors of DNA replication could specifically kill cancer cells. Based on this concept, many chemotherapeutic agents were developed and have been used to treat cancer patients. However, there are a limited number of agents available in the clinical setting, and some of those that do exist have low efficacy and severe side effects. Therefore, if we can find the compounds that effectively block DNA replication either by directly damaging DNA or by inhibiting other cellular mechanisms, the options for cancer treatment will be broadened. With this in mind, we developed a quantitative high-throughput ELG1-luciferase reporter gene assay. Small molecules that specifically block ELG1 function in response to DNA damage can be identified by monitoring the suppression of luciferase activity. Since ELG1 defines a pathway for repairing DNA damage, agents blocking ELG1 function can be used to sensitize cancer cells to chemotherapeutic agents whose mechanism of action involves the induction of DNA damage. Cytotoxicity of the active compounds in the ELG1 qHTS assay with MMS stimulation (AID 493125) was assessed using the CellTiter-Glo Luminescent Cell Viability Assay kit (Promega, USA). CellTiter-Glo measures the intracellular ATP present in metabolically active cells using Ultra-Glo as the luciferase to detect ATP levels. In brief, the luciferase in the buffer catalyzes the oxidation of luciferin to oxyluciferin and light which is dependent on ATP. […] DMSO and wells with media alone were used as positive and negative controls, respectively. Inactivity to this assay is the desirable outcome. NIH Molecular Libraries Probe Production Network [MLPCN] NIH Chemical Genomics Center [NCGC] MLPCN Grant: R03 MH092164 Assay Provider: Kyungjae Myung, NHGRI, NIH
ELG1-luc HEK293T cells will be seeded in 1536-well plates at a density of 2,000 cells/well. Approximately 5 hours after plating, compounds will be added to the plate by pin tool transfer and MMS will be added by FRD dispenser (final concentration of MMS = 10 µM). 16 hours following the addition of the compounds, cell viability will be measured using CellTiter Glo.

| SMILES | Potency |
| --- | --- |
| COc1cc(Nc2nc(-c3ccncc3)nc3ccccc23)ccc1NS(C)(=O)=O | inactive |
| COc1cnccc1-c1nc(Nc2ccc(F)c(F)c2)c2ccccc2n1 | 16.6 µM (active) |
| COC(=O)c1ccc(Nc2nc(-c3ccncc3)nc3ccccc23)cc1OC | inactive |
| Cc1cnccc1-c1nc(Nc2ccc(F)c(F)c2)c2ccccc2n1 | inactive |
| Fc1cc(Nc2nc(-c3ccncc3)nc3ccccc23)ccc1-c1cccc(C(F)(F)F)c1 | 20.9 µM (active) |
| COc1ccc(-n2c(C)c(C(C)=O)c3cc(O)ccc32)cc1 | inactive |
| Fc1cccc(Nc2nc(-c3ccncc3)nc3ccccc23)c1 | inactive |
| Nc1cc(-c2nc(Nc3ccc(F)c(F)c3)c3ccccc3n2)ccn1 | inactive |
